# Screening results deposited in PubChem BioAssay by Emory University Molecular Libraries Screening Center.
# The entries come from a sample that favours hits as a whole.
# Measles inh – inhibitors of measles virus growth in infected cells; infected Vero cells, GFP fluorescence, 64 h; active compounds read low; z-score (no concentration beside the values); actives 0.1% (n = 33,000); in the data active = z-score below about -3
# A number is an active result; i = inactive.
SMILES,Measles inh
CCOC(=O)CNC(=O)c1sc2nc(C)nc(N(C)c3ccc(C(C)C)cc3)c2c1C,i
COc1ccc(Nc2nc(-c3ccc(C)cc3)nc3ccccc23)cc1OC,i
Cc1noc(C)c1S(=O)(=O)Nc1ccc(C(=O)Nc2ccc(C(C)C)cc2)cc1,-3.7
O=C(COC(=O)c1ccc2c(c1)C(=O)N(c1ccc([N+](=O)[O-])cc1)C2=O)c1ccccc1,i
c1ccc(-c2cc3c(ncn4c(-c5ccccc5)nnc34)s2)cc1,i
COc1ccc(N2C(=O)c3ccc(C(=O)OCC(=O)c4cccc([N+](=O)[O-])c4)cc3C2=O)cc1,-5
CCCN(CCC)C(=O)c1cc2c(=O)oc3ccccc3c2s1,i
O=C(COC(=O)c1ccc2c(c1)C(=O)N(c1ccccc1Cl)C2=O)c1cccc([N+](=O)[O-])c1,i
Cc1ccc(Nc2cc(C)nc(-c3ccccc3)n2)cc1,-3.7
COc1cc(-c2nc(Nc3ccc(C)cc3)c3ccccc3n2)cc(OC)c1OC,i
CC(=O)c1ccc(NC(=O)c2ccc(NS(=O)(=O)c3c(C)noc3C)cc2)cc1,i
Cc1ccc(-n2nc(C(=O)NCCCN3CC(C)CC(C)C3)c3c4ccccc4n(C)c3c2=O)cc1 (stereo not drawn),i
CCOc1ccc(C(=O)Cn2c(=O)n(C3CCCC3)c(=O)c3cc(OC)c(OC)cc32)cc1Cl,i
O=c1c2sc(=S)n(Cc3ccco3)c2nc(SCc2cc(=O)n3cc(Cl)ccc3n2)n1-c1ccccc1,i
COc1ccc(NC(=O)c2ccc(NS(=O)(=O)c3c(C)noc3C)cc2)cc1OC,i
COC(=O)c1ccc(NC(=O)c2cc3c(CO)cnc(C)c3oc2=Nc2ccc(C(N)=O)cc2)cc1,i
